Data from PubChem BioAssay AID2625 (National Center for Advancing Translational Sciences (NCATS), 2010).
Records with an inconclusive call do not appear. Active and inactive are the calls of the source. Calls come from the whole dose curve; as a rule, active = well fitted curve in the direction sought with a large enough effect; inconclusive = small, poorly fitted or top-dose-only effect, or effect the other way, or another doubt; inactive = no such curve, though single readings can be large or run the other way.

Each compound was assayed against Pyruvate kinase PKLR (Homo sapiens) (UniProt P30613) (assay: Secondary LDH Assay for Activators of Human Liver Pyruvate Kinase: for Probe SAR). Conditions: purified hPK-L, LDH-coupled NADH fluorescence kinetic; series mostly up to 58.2 µM.
Chain of Pyruvate kinase PKLR (Homo sapiens) (P30613 whole entry, looked up): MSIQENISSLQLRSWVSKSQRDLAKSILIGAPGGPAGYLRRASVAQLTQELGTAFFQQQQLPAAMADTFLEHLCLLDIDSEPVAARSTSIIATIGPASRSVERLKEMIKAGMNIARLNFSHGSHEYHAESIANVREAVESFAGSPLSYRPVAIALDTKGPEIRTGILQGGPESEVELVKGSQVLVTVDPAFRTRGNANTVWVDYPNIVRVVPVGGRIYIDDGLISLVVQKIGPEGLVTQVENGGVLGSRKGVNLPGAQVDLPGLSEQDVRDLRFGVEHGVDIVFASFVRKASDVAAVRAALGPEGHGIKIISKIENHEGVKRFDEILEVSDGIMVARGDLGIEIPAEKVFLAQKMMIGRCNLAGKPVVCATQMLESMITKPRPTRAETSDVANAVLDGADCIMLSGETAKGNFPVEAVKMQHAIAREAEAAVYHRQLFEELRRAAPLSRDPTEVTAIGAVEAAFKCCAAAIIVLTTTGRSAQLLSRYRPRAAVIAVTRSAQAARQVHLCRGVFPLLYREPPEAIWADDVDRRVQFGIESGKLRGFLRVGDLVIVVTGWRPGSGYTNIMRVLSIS
Method in brief: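 Kinetic LDH-coupled read-out: NADH fluorescence loss followed every 30 s for 3–6 min gave initial rates. Reaction: 10 nM human liver PK, 0.1 mM PEP, 4 mM ADP, 0.2 mM NADH, 50 mM Tris-Cl pH 8.0; activation normalised to fructose-bis-phosphate.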

outcome, inactive:
COc1cccc(Cn2ncc3c4sc(S(C)=O)cc4n(C)c3c2=O)c1 (centres undefined)
O=C1c2ccccc2C(=O)N1c1ncccc1O
CC(=O)N1CCCc2cc(S(=O)(=O)Nc3ccc(C)c(C)c3)ccc21
CSc1cc2c(s1)c1cnn(Cc3cccc(O)c3)c(=O)c1n2C
O=C1c2ccccc2C(=O)N1c1cc(=O)c2ccccc2[nH]1
O=C1CCc2cc(S(=O)(=O)Nc3ccc4c(c3)OCCO4)ccc2N1
O=C1c2ccccc2C(=O)N1c1noc2ccccc12
CC(=O)N1CCc2cc(S(=O)(=O)Nc3ccc(C)c(C)c3)ccc21
Cc1ccc(NS(=O)(=O)c2ccc3c(c2)n(C)c(=O)n3C)cc1C
Cc1ccc(NS(=O)(=O)c2cccc(F)c2)cc1C
Cc1nc(-c2ccc(S(=O)(=O)Nc3ccc(C)c(C)c3)s2)cs1
O=C1c2ccccc2C(=O)N1c1cccc2cnccc12
O=S1(=O)N=C(Oc2ccccc2)c2ccccc21
O=C1c2ccccc2C(=O)N1C1CCCCC1
Cc1ccc(NS(=O)(=O)c2ccc3c(c2)CCC(C)(C)O3)cc1C
COc1ccccc1N1C(=O)c2ccccc2C1=O
O=C1c2ccccc2C(=O)N1c1ccccc1O
O=C1CCc2cc(S(=O)(=O)Nc3ccc(Cl)cc3)ccc2N1
O=C1CCc2cc(S(=O)(=O)Nc3ccc4c(c3)CCC4)ccc2N1
Cc1cc(N2C(=O)c3ccccc3C2=O)no1
O=C1c2ccccc2C(=O)N1c1cccc(Cl)c1
O=C1c2ccccc2C(=O)N1c1nccs1
COc1cc(F)c(S(=O)(=O)N2CCCN(S(=O)(=O)c3cccc(N)c3)CC2)c(F)c1
Cc1ccc(NS(=O)(=O)c2ccc3c(c2)N(C)CCO3)cc1C
